tim23-1 inh: inhibits growth of tim23-1 mutant yeast. S. cerevisiae tim23-1 growth, BacTiter-Glo luminescence, 24 h. inhibition, % at 20 µM. 330,000 compounds, 1.3% hits;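 active = growth inhibition of the mutant yeast at or above 50%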;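 note: temperature-sensitive mutant grown at 25 °C; plate controls were DMSO-treated mutant yeast for no effect and medium wells lacking yeast for full effect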
tim10-1 inh: tim10-1 yeast growth inhibition. S. cerevisiae tim10-1 ts strain growth, BacTiter-Glo, 24 h. inhibition, % at 20 µM. 330,000 compounds, 2.2% hits;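 active = inhibition of at least 40%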;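 note: mutant grown at 25 °C; 0% = DMSO wells with yeast and 100% = wells holding no yeast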
PfHsp90 set2: growth inhibition of yeast expressing Plasmodium Hsp90. 310,000 compounds, 0.32% hits. inhibition, % at 9.4 µM. S. cerevisiae expressing PfHsp90, BacTiter-Glo ATP, 48 h; yeast lacking PDR1 and PDR3 efflux regulators. AID 504621;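 active = every replicate shows inhibition above about 80%, whatever the replicate mean, limit read from the data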;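 note: 0% = DMSO neutral controls and 100% = 20 µM radicicol positive controls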
TIM10 inh: TIM10 yeast growth inhibition | S. cerevisiae TIM10 strain growth, BacTiter-Glo luminescence, 24 h | 330,000 compounds, 1.4% hits | inhibition, % at 10 µM | AID 463195;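 active = inhibition of 40% or more at the single tested concentration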;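 note: wild-type TIM10 isogenic control strain grown at permissive 25 °C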
SUMO Mot1 rescue: blocks SUMOylation pathway, rescuing yeast Mot1-301 growth | S. cerevisiae Mot1-301 growth rescue, ATP luminescence, 38.5C; percent above DMSO median, 100 means doubled | AID 2716 | 320,000 compounds, 1% hits | growth rescue, % at 18.8 µM;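 active = every valid replicate shows activation above 250% relative to neutral control wells; inactive = the rest, any valid replicate at or below 250%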;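 note: OY570 slx delta 5 strain wells were the positive control but not used for scaling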
tim10-1 confirm: tim10-1 yeast growth inhibition, confirmed | inhibition, % at 20 µM | shares compounds with tim10-1 inh | S. cerevisiae tim10-1 ts strain growth, BacTiter-Glo, 24 h | 7,400 compounds, 56% hits;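 active = inhibition of yeast growth at or above a set limit in either of two repeat tests at 20 µM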;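 note: tim10-1 mutant grown at permissive 25 °C to find synthetic lethal compounds; 0% = DMSO yeast wells and 100% = medium wells without yeast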
TIM10 conf: confirmation of TIM10 yeast growth inhibitors. shares compounds with TIM10 inh. S. cerevisiae tim10 strain growth, BacTiter-Glo luminescence, 24 h. inhibition, % at 10 µM. 4,600 compounds, 63% hits. AID 463215;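 active = inhibition of yeast growth at or above a set limit in either of two replicates at 10 µM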;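 note: this counterscreen used the strain with wild-type TIM10; 0% = yeast with DMSO and 100% = medium wells lacking yeast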
tim23-1 confirm: tim23-1 yeast growth inhibition, confirmed. AID 463218. shares compounds with tim23-1 inh. S. cerevisiae tim23-1 growth, BacTiter-Glo luminescence, 24 h. inhibition, % at 20 µM. 4,400 compounds, 83% hits;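 active = inhibition above about 39% in either of two replicate wells at 20 µM, limit read from the data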;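 note: temperature-sensitive tim23-1 mutant grown at 25 °C; 0% = DMSO wells with yeast and 100% = medium wells without yeast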
An asterisk follows results filed as active; / = no result given; + = active, no number. Only some compounds are listed: those with a hit (about 4.4% of all), similar ones and a draw of the others.

SMILES | tim23-1 inh | tim10-1 inh | PfHsp90 set2 | TIM10 inh | SUMO Mot1 rescue | tim10-1 confirm | TIM10 conf | tim23-1 confirm
CCCCOc1ccc(N(CC(=O)NCCOC)C(=O)CCC(=O)Nc2ccccn2)cc1 | -6 | 7 | -7 | -10 | -12 | / | / | /
CCCCCCCCCCCCCCCC[N+](C)(C)CCN(Cc1ccc(OC)cc1)c1ncccn1 | 93* | 97* | 106* | 95* | -37 | 98* | 99* | 96*
CC[C@]12c3[nH]c4ccc(OC)cc4c3CCN1C(=O)C(CC(=O)NCCc1ccccn1)C[C@@H]2C(=O)N1CCN(C(=O)C2CC2)CC1 (stereo partly specified) | 22 | 3 | -47 | -2 | / | / | / | /
CC1CC2CCCC(O)=C2C(=O)O1 (stereo unspecified) | / | / | 1 | / | / | / | / | /
CCOC(=O)C1=C(C)N=C2SC(C(=O)OC)=CC(=O)N2C1c1ccc(OC)cc1 (stereo unspecified) | 75* | 69* | -6 | 71* | -33 | 78* | 75* | 60*
COc1ccc(-c2cc3nc(C)cc(N)n3n2)cc1 | 54* | 62* | 63 | 47* | -69 | 44* | 14 | 64*
COC(=O)c1ccc2c(c1)C(C)(C)C(/C=C/c1ccc(OC)c(OC)c1OC)=[N+]2C | 14 | 13 | 3 | 5 | -11 | / | / | /
COc1ccc(/C=N/NC(=O)CN(C)C(=O)OCc2ccccc2)cc1OC | 1 | -5 | -40 | -11 | -4 | / | / | /
O=C(/C(=C/c1ccc(Cl)cc1)c1nc2ccccc2[nH]1)c1cccs1 | 51* | 56* | / | 70* | 521* | 39* | 71* | -31
COc1cccc(CN(C)C(=O)c2cc(COc3ccc(-n4cncn4)cc3)on2)c1 | 51* | 41* | 7 | 20 | 2 | 30* | / | 34
O=C(CN(Cc1ccccc1Cl)C(=O)c1csnn1)NCc1ccccc1 | 3 | -24 | -49 | 13 | -2 | / | / | /
CSc1nnc2c3cc(F)ccc3n(C)c2n1 | 51* | 48* | 83* | 77* | -3 | 61* | 81* | 50*
N#Cc1c(-c2ccccc2)cc(-c2ccccc2)nc1SCCC(=O)O | 33 | 14 | -7 | 14 | 3 | / | / | /
CC(C)C(C)(C#N)NC(=O)COC(=O)C1CCN(S(=O)(=O)c2ccc3c(c2)OCCO3)CC1 (stereo unspecified) | / | / | 5 | / | / | / | / | /
NC(Cc1c[nH]c2ccccc12)C(=O)Nc1ccccc1 (stereo unspecified) | 11 | -3 | 25 | 3 | -5 | / | / | /
CCc1ccc2nc(N3CCN(C(=O)C(C)(C)C)CC3)sc2c1 | 22 | 15 | 19 | -7 | 35 | / | / | /
COCCOC(=O)C1=C(C)NC(=O)NC1/C=C/c1ccccc1 (stereo unspecified) | 5 | 4 | -22 | 8 | 24 | / | / | /
O=C(Nc1ccc(Cl)cc1)ON=C1CCCC1 | 64* | 43* | -1 | 82* | 7 | 28 | -21 | 41*
O=S(=O)(Nc1ccc2c3c(cccc13)CC2)c1ccc(F)cc1 | 40 | 9 | -35 | 0 | 58 | / | / | /
S=C1NCCc2ccc(Cl)cc2C1c1ccccc1Cl (stereo unspecified) | 59* | 44* | -10 | 47* | 34 | 21 | 4 | 37
Cc1nc(CN2CCCCC2)c(O)c(=O)[nH]1 | / | / | -6 | / | / | / | / | /
Cc1cc(C)c(S(=O)(=O)/N=C2\C=C(Nc3ccc(C(=O)O)cc3)C(=O)c3ccccc32)c(C)c1 | 60* | 43* | -8 | 24 | -32 | 35* | / | 63*
CCN(C(=O)C(C)Sc1ccc(S(=O)(=O)N2CCOCC2)cn1)c1ccccc1 (stereo unspecified) | 28 | 12 | 1 | 6 | -2 | / | / | /
O=C(CSC(=S)N1CCCC1)c1cc(Br)cc(Br)c1O | 52* | 58* | / | 57* | -36 | 46* | 48* | 66*
CCN(CC)C(=O)Oc1ccc(Cl)c2cccnc12 | -2 | -1 | -7 | -14 | 24 | / | / | /
SMILES | tim23-1 inh | tim10-1 inh | PfHsp90 set2 | TIM10 inh | SUMO Mot1 rescue | tim10-1 confirm | TIM10 conf | tim23-1 confirm
CSCCC(NC(=O)c1cccc([N+](=O)[O-])c1)C(=O)OCC(=O)N1CCCC1=O (stereo unspecified) | -14 | -13 | -11 | -3 | 2 | / | / | /
CC1=CC(=O)C(C(C)C)=C/C1=N\OC(=O)c1cccc2nc(C)oc12 | 31 | 33 | -86 | 26 | 16 | / | / | /
COc1ccccc1N1CC(C(=O)Nc2ccccc2N2CCCC2)CC1=O (stereo unspecified) | -2 | -9 | -15 | -4 | -4 | / | / | /
CCCC(=O)Oc1ccc(C2NC(=O)c3ccccc3O2)cc1 (stereo unspecified) | 6 | -6 | -33 | -7 | 19 | / | / | /
CC1(C)Cc2ccccc2-c2nc3n(c(=O)c21)CCCS3 | 51* | 42* | -19 | 26 | 10 | 33* | / | 60*
COc1ccc(OC)c(Nc2nc(N(C)c3ccccc3)nc(N)c2[N+](=O)[O-])c1 | 30 | 31 | 22 | 22 | -16 | / | / | /
Cc1ccc(C)c2c1[nH]c1ccc([N+](=O)[O-])cc12 | 68* | 50* | -36 | 39 | 66 | 31* | / | 51*
O=c1oc(-c2ccc(Br)o2)nc2ccccc12 | 54* | 46* | / | 32 | 11 | 16 | / | 60*
Cc1ccc(N(C(=O)CNC(=O)c2ccco2)C(C(=O)NC2CCCCC2)c2cccnc2)cc1C (stereo unspecified) | 6 | -18 | -43 | 15 | -2 | / | / | /
COc1ccc(-c2cc(C(=O)N3CCN(c4ncccn4)CC3)c3ccccc3n2)c(OC)c1 | 51* | 66* | -16 | 59* | 12 | 52* | 7 | 13
N#C/C(=C\c1ccc[nH]1)Sc1nc2ccccc2s1 | 54* | 42* | -32 | 14 | -16 | 30* | / | 48*
CCC(C(=O)O/N=C(\N)c1ccccc1)c1ccccc1 (stereo unspecified) | 56* | 56* | -31 | 54* | / | 53* | 49* | 43*
CC1CCCCC1NC(=O)/C(C#N)=C/c1ccc(F)c(F)c1 (stereo unspecified) | 54* | 48* | 10 | 59* | 420 | 59* | 70* | 46*
CC(C)CC(=O)O/N=C1\C(=O)N(c2ccccc2)c2ccccc21 | 54* | 63* | -19 | 50* | 7 | 59* | 74* | 62*
CC(C)Oc1cccc(C(=O)C2CCCN(C(=O)CCc3cnn(C)c3)C2)c1 (stereo unspecified) | 23 | 15 | 7 | 17 | -4 | / | / | /
Cc1ccc(/C=N/NC(=O)c2ccncc2)s1 | 3 | -9 | -8 | -15 | 326 | / | / | /

Screening results deposited in PubChem by several laboratories.
